KB-V1 cytotox: KB-V1 MDR subline cytotoxicity | KB-V1 MDR cells viability, CellTiter-Glo, 72 h | Potency, µM (doses to about 46.1 µM), actives largely listed as cytotoxic | 400,000 compounds, 3.4% hits | AID 1347076; also: nearly all actives have a fitted effect of over 60% in size
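KB-V1 MDR subline cells in DMEM (phenol-red free, 10% FBS) exposed to compounds in qHTS concentration series for 72 h at 37 degrees C. Viability read by CellTiter-Glo luminescence; concentration-effect curves fitted after normalization and correction.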
KB-3-1 cytotox: kills parental KB-3-1 adenocarcinoma cells | Potency, µM (series often up to 46.1 µM), hits mostly cytotoxic | KB-3-1 viability, CellTiter-Glo ATP luminescence, 72 h | 400,000 compounds, 1.4% hits; also: nearly all actives have a fitted effect of over 60% in size
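Luminescent ATP read-out (CellTiter-Glo) measures survival of drug-naive KB-3-1 cells after 72 h compound exposure at 37 °C. Titration series was screened from lowest to highest concentration, with DMSO vehicle plates as background controls.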
HT1080-NT tox: kills 2HG-producing HT-1080-NT fibrosarcoma cells; 360,000 compounds, 1.6% hits; AID 686970; Potency, µM (doses to about 46.1 µM), for the others: at the top dose activity, negative = less viability, most hits filed as cytotoxic; HT-1080-NT fibrosarcoma viability, CellTiter-Glo ATP luminescence, 48 h;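 also: NT is the 2HG producing partner of a matched IDH1 knockdown line; 0% = DMSO-treated cells and -100% = media-only wells without cells; nearly all actives have a fitted effect of over 55% in size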
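Fibrosarcoma NT cells, 750 per well in 5% FBS RPMI, were exposed to compound for 48 hours. Viability: CellTiter-Glo luminescence.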
TDP1 cell noCPT: qHTS for Inhibitors of human tyrosyl-DNA phosphodiesterase 1 (TDP1): qHTS in cells in absence of CPT | 420,000 compounds, 15% hits | Potency, µM (highest dose often 46.2 µM), inactives show top-dose activity change, negative = growth inhibition, most hits filed as inhibitors | DT40 Tdp1-/- hTDP1 cells, no CPT, ATP luminescence, 48 h | AID 686978, 2013; also: nearly all actives have a fitted effect of over 55% in size
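Camptothecin absent (DMSO only). Human TDP1-complemented DT40 knockout cells, 400 cells/well, 37 °C for minimum 48 hr; ATP measured via CellTiter-Glo, 30 min dark incubation, luminescence.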
HT1080 IDH1KD tx: kills HT-1080 cells with IDH1 knockdown | HT-1080 IDH1 knockdown viability, ATP luminescence, 48 h | Potency, µM (doses to about 46.1 µM), inactives show at the highest dose activity, negative = toxicity, usual class: cytotoxic | 360,000 compounds, 2% hits | AID 686971;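 also: 0% = DMSO wells and -100% = cell-free medium wells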
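Viability of IDH1-knockdown HT-1080 fibrosarcoma cells was assessed by CellTiter-Glo after 48 h at 37 °C with titrated compound; concentration-effect curves were classified by fit quality and response size.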
TDP1 cell CPT: growth inhibition of DT40 Tdp1-/-;hTDP1 cells with camptothecin (screen for TDP1 inhibitors) | chicken DT40 Tdp1-/-;hTDP1 cells + 20 nM CPT, ATP luminescence, 48 h | Potency, µM (highest dose often 46.2 µM), without a hit: at the top dose activity change, negative = growth inhibition, hits mostly inhibitors | 420,000 compounds, 12% hits; also: nearly all actives have a fitted effect of over 55% in size
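Cell growth measured by CellTiter-Glo luminescence after a minimum 48 h, 37 C compound exposure with 20 nM CPT in Tdp1-knockout DT40 cells stably expressing hTDP1, seeded 400/well; qHTS titration format.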
* hit, by the source's call; i = inactive; u = inconclusive; x = no result shown. Shown are actives, neighbours in structure and some others; about 19% of the full set was active somewhere. Calls follow the shape of the dose curve; as a rule, active = well fitted curve in the direction sought with a large enough effect; inconclusive = small, poorly fitted or top-dose-only effect, or another doubt; inactive = no such curve, though single readings can be large; an effect the other way counts as inactive or inconclusive. Unless noted, % is scaled to controls: 0 for no effect and ±100 for the full control effect; potency is read from the fitted curve at half-maximal effect.

SMILES | KB-V1 cytotox | KB-3-1 cytotox | HT1080-NT tox | TDP1 cell noCPT | HT1080 IDH1KD tx | TDP1 cell CPT
c1ccc(-c2cc(-c3nn4c(-c5ccco5)nnc4s3)c3ccccc3n2)cc1 | i | i | -22% | 4.5µM* | u | 7.1µM*
COc1ccc(C(=O)C2CCCN(C3Cc4ccccc4C3)C2)c(OC)c1 (stereo not drawn) | i | i | u | 10µM* | u | 21µM*
CC1(C)Cc2ccccc2C(/C(C#N)=N/O)=N1 | i | i | 5% | 23µM* | 4% | 15µM*
Cc1ccc(/C(N)=N/OC(=O)N2c3ccccc3Sc3ccccc32)cc1 | u | i | -1% | 21µM* | -1% | u
Cc1ccc(NC(=O)NC(=O)CN2C(=O)NC3(CCCCCCC3)C2=O)c(C)c1 | i | i | -8% | -15% | u | -25%
O=C(Nc1ccccc1)c1sc(N2CCOCC2)nc1-c1ccccc1 | u | i | 4% | u | 12% | -23%
CCOc1ccc(-c2nc(-c3ccccc3)c(-c3ccccc3)[nH]2)cc1OCC | i | i | x | 18µM* | x | 21µM*
O=C(C[n+]1cc(-c2ccccc2)n2c1CCCCC2)c1ccc(Cl)cc1 | i | u | -2% | 16µM* | -3% | 21µM*
Cc1ccc(Cn2nnc(C(=O)Nc3cccc(C)c3C)c2N)cc1 | 15µM* | i | -10% | 21µM* | -18% | u
COCCN(C(=O)COC(=O)c1cccs1)c1c(N)n(Cc2ccccc2)c(=O)[nH]c1=O | i | i | 1% | 15% | 9% | -19%
CC(=O)OC1CCC2(C)C(CCC3C4CC=C(C(C)=O)C4(C)OC(=O)CC32)C1 (stereo not drawn) | u | 23µM* | u | 2.1µM* | 10µM* | 2.3µM*
N#Cc1c(/N=C/c2ccccc2)oc(-c2ccccc2)c1-c1ccccc1 | i | i | 0% | u | -7% | u
O=C(Nc1cccc([N+](=O)[O-])c1)NN1CCCCCC1 | i | i | -15% | 18µM* | -12% | u
O=c1c2ccccc2c(C=NCc2ccccn2)c(O)n1-c1ccccc1Cl | i | i | -26% | -22% | -16% | -3%
Cc1ccc2nc(-c3ccc(O)c(O)c3)cn2c1 | i | u | -4% | 21µM* | u | u
COc1ccc(C(=O)NCc2nnc(SCC(=O)NCc3ccco3)o2)cc1OC | i | i | 0% | 0% | 1% | 9%
CC(C)(C)n1nnnc1C(c1ccncc1)N1CCN(C2CCCCC2)CC1 (stereo not drawn) | i | i | 12% | 0% | 15% | 0%
CCOc1cc(/C=N/NC(=O)c2cc(C)n(-c3ccc(F)cc3)c2C)ccc1O | i | u | 24% | 21µM* | -12% | 16µM*
COc1ccc(OCCN(C)CC(=O)Nc2c(C)cccc2C)cc1 | i | i | 14% | 23µM* | 17% | u
Cc1cccc(NC(=O)Nc2cccc3ccccc23)c1 | i | i | 0% | 2% | 13% | -1%
Cc1nn(-c2cccc(Cl)c2)c2c1C(c1cccnc1)C(C#N)=C(N)O2 (stereo not drawn) | i | i | -8% | u | -9% | u
Cc1ccc(-n2ncc3c(N4CCN(C)CC4)ncnc32)cc1C | i | i | x | u | x | u
O=C(Nc1ccc2c(c1)OCCO2)C1CCN(S(=O)(=O)c2ccc3c(c2)OCCO3)CC1 | 15µM* | i | 27% | -29% | 5% | -28%
CCn1c(SCc2ccc(C#N)cc2)nnc1-c1ccc(S(=O)(=O)N2CCCCC2)cc1 | i | u | -22% | u | -4% | 15µM*
O=C(Cn1nc2c(cc1=O)CCCC2)NCc1ccccc1Cl | x | x | x | -11% | x | -2%
SMILES | KB-V1 cytotox | KB-3-1 cytotox | HT1080-NT tox | TDP1 cell noCPT | HT1080 IDH1KD tx | TDP1 cell CPT
COc1ccccc1NC(=O)c1sc2nc(C)c(C(=O)Nc3ccc(C)cc3C)c(-c3ccccc3Cl)c2c1N | x | x | x | -10% | x | 3%
COc1cc(CN(C)CC(=O)c2[nH]c(C)c(C(C)=O)c2C)ccc1OC(F)F | i | u | -11% | 3.7µM* | -10% | 8.2µM*
CC(C)(C)c1ccc(C(=O)Nc2cccc(C(=O)N3CCOCC3)c2)cc1 | i | i | -4% | u | -14% | 15µM*
O=C(NCCCN1CCN(c2ccccc2F)CC1)c1sc2ncccc2c1-n1cccc1 | x | x | x | 21µM* | x | u
O=C(O)c1ccc(S(=O)(=O)Nc2ccc3c(c2)OCCO3)cc1 | u | i | 24% | 6% | 17% | 6%
COc1ccc(NC(=O)c2c(Nc3ccccc3)sc(C(=O)c3ccc(F)cc3)c2N)cc1 | u | 2.1µM* | u | 2.1µM* | u | 2.3µM*
COc1ccccc1CNC(=O)c1cc(-c2ccccc2C)nn1CC1CC(c2cccnc2)=NO1 (stereo not drawn) | i | i | -1% | u | -3% | u
CC(=NC1CC1)c1c(-c2ccccc2)[nH]n(-c2nc3ccccc3s2)c1=O | i | u | 1% | 22µM* | 9% | u
COC(=O)c1ccc(Cl)c(NC(=O)C2CCN(S(=O)(=O)Cc3ccccc3)CC2)c1 | i | i | x | -14% | x | -24%
CCN(CC)CCn1c2ccc(F)cc2c2nc(C)sc21 | i | i | -6% | -28% | -27% | -13%
COc1cc(/C=C(\C#N)c2nc3ccc(C)cc3[nH]2)ccc1OCc1ccc(C)cc1 | i | i | x | 8.2µM* | x | 12µM*
COc1ccccc1NS(=O)(=O)c1ccc2oc(SCc3ccc(C#N)cc3)nc2c1 | 9.2µM* | i | 0% | 18µM* | -10% | 12µM*
COc1ccc(OC)c(-c2cc(C(=O)Nc3ccccc3C(N)=O)c3ccccc3n2)c1 | u | i | -18% | 8.2µM* | u | 21µM*
Cc1ccc(NC(=O)CN2CCN(c3ccccn3)CC2)cc1S(=O)(=O)N(C)C | u | i | -7% | -16% | -9% | u
COc1ccc(OC)c(C2=C/C(=C/c3ccccn3)C(=O)O2)c1 | i | i | -11% | -34% | 3% | -5%

Screens from PubChem.
